{"source": "PubChem BioAssay AID2766", "about": "(Sanford-Burnham Center for Chemical Genomics, 2010)", "target": "Apelin receptor (Homo sapiens) (UniProt P35414)", "sequence (P35414 whole entry, looked up)": "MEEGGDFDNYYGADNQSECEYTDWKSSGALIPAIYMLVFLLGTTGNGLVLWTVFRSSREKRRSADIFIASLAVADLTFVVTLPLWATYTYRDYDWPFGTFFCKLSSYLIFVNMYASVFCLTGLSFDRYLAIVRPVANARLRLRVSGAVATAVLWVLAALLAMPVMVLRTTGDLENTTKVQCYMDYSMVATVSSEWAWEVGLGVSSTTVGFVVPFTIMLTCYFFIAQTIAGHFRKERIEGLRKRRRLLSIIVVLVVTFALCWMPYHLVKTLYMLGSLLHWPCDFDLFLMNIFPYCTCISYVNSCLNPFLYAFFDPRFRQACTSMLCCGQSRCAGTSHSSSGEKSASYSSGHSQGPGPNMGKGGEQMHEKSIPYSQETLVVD", "experiment": "apelin receptor inhibitors, beta-arrestin readout – cell-based, luminescence, single concentration, uHTS hits, confirmation (AID 2766)", "conditions": "APJ beta-arrestin recruitment, antagonist mode, at 20 µM, active compounds read high", "note": "This is one part of the list. The source made the active and inactive calls. Rule as the data show it: active = inhibition above about 50%; inactive = the rest."}
{"smiles": "CCOC(=O)c1c(N)n(Cc2ccccc2)c2nc3ccccc3nc12", "values": [{"measurement": "inhibition", "result": "35% (inactive)"}]}
